Assay results as given in article PMC7862700, “An all-to-all approach to the identification of sequence-specific readers for epigenetic DNA modifications on cytosine”.

Tests used:
Assay in all cases: DAPPL (digital affinity profiling via proximity ligation, sequencing); 10 mM Tris-HCl pH 7.5, 50 mM NaCl, 1 mM DTT, 4% glycerol, room temperature, 30 min; GST-TFs on glutathione beads, 16-mer random dsDNA library, 0.1% formaldehyde crosslink after washing; high values mean tight binding
FEV = biological target: T1, FEV (Homo sapiens, UniProt Q99581 1-238); settings: protein: recombinant; tags: N-terminal GST; dsDNA, one strand shown
T1 sequence: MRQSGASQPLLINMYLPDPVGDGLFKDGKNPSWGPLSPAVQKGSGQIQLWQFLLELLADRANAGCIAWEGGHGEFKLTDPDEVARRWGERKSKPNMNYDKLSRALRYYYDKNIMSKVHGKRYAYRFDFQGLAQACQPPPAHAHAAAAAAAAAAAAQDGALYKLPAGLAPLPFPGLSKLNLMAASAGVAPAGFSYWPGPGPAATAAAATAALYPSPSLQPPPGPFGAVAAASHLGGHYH
In short: (§1)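 Yeast served to express human transcription factors as GST fusions, which were then captured on glutathione beads and labelled with DNA barcodes. Pooled with a tag-only sample, they were incubated with 200 nmole of a 16-mer random double-stranded DNA library for 30 min at room temperature in Tris/NaCl/DTT/glycerol buffer, washed, crosslinked with 0.1% formaldehyde, ligated by proximity, amplified by PCR and sequenced. Dividing each hexamer's read frequency for a factor by its frequency for the tag-only sample gives the binding signal.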

ETV5 = ETV5 (Homo sapiens, UniProt P41161 1-510); settings: protein: recombinant; tags: N-terminal GST; dsDNA, one strand shown
Sequence of ETV5 (P41161 whole entry): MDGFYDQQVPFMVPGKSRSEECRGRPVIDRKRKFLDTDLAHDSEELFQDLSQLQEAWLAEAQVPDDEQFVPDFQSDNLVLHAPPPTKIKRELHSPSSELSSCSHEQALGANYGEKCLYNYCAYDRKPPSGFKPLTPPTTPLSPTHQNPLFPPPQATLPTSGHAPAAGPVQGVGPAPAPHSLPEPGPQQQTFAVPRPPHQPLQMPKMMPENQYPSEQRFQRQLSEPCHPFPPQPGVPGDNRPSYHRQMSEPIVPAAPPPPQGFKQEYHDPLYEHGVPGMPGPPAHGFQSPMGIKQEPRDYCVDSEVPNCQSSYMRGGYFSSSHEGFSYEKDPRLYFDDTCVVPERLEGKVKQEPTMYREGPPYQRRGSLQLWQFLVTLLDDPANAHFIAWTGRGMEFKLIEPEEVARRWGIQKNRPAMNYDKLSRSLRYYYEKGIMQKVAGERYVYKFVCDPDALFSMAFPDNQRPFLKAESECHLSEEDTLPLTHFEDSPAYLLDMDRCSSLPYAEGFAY
In short: as §1

HSF1 = HSF1 (Homo sapiens, UniProt Q00613 1-529); settings: protein: recombinant; tags: N-terminal GST; chain copies: 3; dsDNA, one strand shown
Sequence of HSF1 (Q00613 whole entry): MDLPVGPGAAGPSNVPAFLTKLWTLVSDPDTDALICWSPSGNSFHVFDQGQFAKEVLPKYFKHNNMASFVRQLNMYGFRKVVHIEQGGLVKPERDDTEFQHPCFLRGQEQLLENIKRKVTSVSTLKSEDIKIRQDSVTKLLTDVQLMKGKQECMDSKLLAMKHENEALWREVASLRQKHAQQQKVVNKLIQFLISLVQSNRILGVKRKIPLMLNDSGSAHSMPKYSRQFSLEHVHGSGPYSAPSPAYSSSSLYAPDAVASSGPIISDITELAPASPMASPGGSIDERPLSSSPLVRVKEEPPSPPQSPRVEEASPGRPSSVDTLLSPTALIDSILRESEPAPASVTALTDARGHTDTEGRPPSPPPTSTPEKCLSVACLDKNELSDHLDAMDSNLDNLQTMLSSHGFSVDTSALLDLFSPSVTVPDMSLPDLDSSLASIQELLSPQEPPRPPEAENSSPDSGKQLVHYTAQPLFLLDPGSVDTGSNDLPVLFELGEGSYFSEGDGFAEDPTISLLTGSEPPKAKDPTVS
In short: as §1

SPIC = biological target: T2, SPIC (Homo sapiens, UniProt Q8N5J4 1-248); settings: protein: recombinant; tags: N-terminal GST; dsDNA, one strand shown
T2 sequence: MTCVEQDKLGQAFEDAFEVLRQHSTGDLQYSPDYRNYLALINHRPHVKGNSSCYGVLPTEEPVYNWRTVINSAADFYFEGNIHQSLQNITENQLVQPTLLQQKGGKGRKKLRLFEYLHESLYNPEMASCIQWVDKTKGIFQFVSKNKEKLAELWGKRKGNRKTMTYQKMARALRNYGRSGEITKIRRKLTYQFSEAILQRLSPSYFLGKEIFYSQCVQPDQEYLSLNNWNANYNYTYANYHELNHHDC
In short: as §1

ELF4 = ELF4 (Homo sapiens, UniProt Q99607 1-663); settings: protein: recombinant; tags: N-terminal GST; dsDNA, one strand shown
Sequence of ELF4 (Q99607 whole entry): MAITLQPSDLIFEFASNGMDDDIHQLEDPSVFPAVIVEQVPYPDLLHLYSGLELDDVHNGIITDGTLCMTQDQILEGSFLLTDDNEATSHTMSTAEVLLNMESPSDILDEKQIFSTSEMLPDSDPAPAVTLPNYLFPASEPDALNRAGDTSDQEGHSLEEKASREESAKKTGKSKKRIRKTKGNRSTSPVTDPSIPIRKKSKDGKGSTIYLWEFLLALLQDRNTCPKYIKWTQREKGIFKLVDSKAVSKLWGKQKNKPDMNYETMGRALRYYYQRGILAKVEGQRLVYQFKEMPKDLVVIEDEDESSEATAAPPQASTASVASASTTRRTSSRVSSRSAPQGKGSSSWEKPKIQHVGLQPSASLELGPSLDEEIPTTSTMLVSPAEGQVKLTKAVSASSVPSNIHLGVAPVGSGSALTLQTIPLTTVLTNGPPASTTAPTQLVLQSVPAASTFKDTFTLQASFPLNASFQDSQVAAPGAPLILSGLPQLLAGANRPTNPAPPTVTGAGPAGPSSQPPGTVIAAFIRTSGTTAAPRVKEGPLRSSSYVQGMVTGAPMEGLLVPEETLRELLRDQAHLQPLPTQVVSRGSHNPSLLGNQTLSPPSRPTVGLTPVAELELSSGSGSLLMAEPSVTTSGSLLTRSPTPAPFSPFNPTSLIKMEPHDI
In short: as §1

ELK4 = biological target: T3, ELK4 (Homo sapiens, UniProt P28324-2 1-405); settings: protein: recombinant; tags: N-terminal GST; dsDNA, one strand shown
T3 sequence: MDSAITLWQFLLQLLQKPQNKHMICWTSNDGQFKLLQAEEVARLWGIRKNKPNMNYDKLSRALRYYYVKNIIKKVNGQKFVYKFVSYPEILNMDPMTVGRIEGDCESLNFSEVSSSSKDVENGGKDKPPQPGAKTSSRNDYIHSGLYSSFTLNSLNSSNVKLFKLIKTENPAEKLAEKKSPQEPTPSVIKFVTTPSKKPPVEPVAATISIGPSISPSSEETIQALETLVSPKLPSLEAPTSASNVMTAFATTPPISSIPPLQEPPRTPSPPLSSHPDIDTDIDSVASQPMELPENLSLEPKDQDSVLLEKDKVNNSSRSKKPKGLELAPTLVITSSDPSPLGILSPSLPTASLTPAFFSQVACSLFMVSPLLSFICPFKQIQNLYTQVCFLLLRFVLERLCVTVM
In short: as §1

ETV2 = biological target: T4, ETV2 (Homo sapiens, UniProt O00321 1-342); settings: protein: recombinant; tags: N-terminal GST; dsDNA, one strand shown
T4 sequence: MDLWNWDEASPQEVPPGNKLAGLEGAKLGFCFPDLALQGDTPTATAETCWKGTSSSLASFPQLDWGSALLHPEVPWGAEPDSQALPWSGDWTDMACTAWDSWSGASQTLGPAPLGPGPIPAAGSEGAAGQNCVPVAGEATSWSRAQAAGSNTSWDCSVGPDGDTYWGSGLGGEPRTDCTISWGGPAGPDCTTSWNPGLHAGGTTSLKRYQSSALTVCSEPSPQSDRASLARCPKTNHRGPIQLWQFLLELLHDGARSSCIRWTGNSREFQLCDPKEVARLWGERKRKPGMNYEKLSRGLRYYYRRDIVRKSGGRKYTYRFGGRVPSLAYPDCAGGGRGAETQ
In short: as §1

ELF3 = biological target: T5, ELF3 (Homo sapiens, UniProt P78545 1-371); settings: protein: recombinant; tags: N-terminal GST; dsDNA, one strand shown
T5 sequence: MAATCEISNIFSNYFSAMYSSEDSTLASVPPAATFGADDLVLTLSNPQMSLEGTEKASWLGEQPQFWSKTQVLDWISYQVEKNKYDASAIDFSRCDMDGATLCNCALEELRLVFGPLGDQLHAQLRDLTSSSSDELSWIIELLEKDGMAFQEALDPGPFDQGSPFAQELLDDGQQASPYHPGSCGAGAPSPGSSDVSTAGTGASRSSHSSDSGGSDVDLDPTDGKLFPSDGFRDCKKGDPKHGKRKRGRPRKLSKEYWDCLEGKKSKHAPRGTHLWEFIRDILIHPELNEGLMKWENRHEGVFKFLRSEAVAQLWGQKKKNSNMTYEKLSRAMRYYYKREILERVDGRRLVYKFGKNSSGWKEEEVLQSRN
In short: as §1

ETV1 = ETV1 (Homo sapiens, UniProt P50549 1-477); settings: protein: recombinant; tags: N-terminal GST; dsDNA, one strand shown
Sequence of ETV1 (P50549 whole entry): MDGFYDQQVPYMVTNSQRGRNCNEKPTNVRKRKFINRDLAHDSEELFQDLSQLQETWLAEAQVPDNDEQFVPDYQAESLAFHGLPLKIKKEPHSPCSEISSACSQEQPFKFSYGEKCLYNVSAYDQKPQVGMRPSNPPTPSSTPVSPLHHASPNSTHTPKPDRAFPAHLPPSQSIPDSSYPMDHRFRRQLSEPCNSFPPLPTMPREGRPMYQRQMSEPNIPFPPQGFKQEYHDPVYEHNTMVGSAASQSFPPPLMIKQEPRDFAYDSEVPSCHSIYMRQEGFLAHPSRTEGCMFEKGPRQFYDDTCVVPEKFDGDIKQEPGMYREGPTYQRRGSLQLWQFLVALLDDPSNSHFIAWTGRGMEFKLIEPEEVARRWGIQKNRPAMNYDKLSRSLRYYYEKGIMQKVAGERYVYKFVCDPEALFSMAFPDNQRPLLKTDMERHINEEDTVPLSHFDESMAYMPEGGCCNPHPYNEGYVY
In short: as §1

ERF = biological target: T6, ERF (Homo sapiens, UniProt P50548 1-548); settings: protein: recombinant; tags: N-terminal GST; dsDNA, one strand shown
T6 sequence: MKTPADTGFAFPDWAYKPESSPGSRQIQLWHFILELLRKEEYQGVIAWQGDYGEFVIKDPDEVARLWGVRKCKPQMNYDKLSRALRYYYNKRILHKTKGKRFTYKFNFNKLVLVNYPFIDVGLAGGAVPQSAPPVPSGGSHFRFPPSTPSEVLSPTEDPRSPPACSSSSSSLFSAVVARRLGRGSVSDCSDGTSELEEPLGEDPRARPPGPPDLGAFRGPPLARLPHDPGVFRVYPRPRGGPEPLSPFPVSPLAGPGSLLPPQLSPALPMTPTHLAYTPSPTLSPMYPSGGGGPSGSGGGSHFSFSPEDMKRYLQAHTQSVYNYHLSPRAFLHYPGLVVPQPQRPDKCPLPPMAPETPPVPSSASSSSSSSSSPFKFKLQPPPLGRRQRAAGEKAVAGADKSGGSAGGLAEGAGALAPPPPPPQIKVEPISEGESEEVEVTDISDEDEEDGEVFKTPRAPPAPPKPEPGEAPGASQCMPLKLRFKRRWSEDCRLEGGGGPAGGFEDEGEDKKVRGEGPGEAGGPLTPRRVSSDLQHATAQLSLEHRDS
In short: as §1

ETV3L = biological target: T7, ETV3L (Homo sapiens, UniProt Q6ZN32 1-361); settings: protein: recombinant; tags: N-terminal GST; dsDNA, one strand shown
T7 sequence: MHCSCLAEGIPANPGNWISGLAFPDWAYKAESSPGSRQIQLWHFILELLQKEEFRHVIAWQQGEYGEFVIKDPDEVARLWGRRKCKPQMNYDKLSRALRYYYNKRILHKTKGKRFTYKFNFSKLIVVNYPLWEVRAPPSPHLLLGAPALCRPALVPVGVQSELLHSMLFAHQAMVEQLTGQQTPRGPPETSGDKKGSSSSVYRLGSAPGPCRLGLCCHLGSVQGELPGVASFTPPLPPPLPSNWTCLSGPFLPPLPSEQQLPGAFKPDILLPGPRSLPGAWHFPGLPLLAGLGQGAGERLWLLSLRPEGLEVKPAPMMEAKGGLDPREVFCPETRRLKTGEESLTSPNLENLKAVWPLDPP
In short: as §1

ETS2 = biological target: T8, ETS2 (Homo sapiens, UniProt P15036 1-469); settings: protein: recombinant; tags: N-terminal GST; dsDNA, one strand shown
T8 sequence: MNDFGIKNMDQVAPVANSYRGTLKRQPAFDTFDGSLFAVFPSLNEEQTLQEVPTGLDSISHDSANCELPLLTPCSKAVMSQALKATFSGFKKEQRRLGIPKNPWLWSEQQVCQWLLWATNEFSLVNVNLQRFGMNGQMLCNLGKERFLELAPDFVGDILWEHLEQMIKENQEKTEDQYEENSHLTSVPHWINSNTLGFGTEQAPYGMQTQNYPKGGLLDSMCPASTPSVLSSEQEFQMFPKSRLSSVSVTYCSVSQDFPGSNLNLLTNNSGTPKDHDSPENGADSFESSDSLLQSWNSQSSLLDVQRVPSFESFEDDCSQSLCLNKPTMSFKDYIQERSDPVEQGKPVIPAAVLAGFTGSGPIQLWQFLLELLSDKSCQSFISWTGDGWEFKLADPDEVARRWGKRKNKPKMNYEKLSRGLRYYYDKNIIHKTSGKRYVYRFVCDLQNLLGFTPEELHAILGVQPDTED
In short: as §1

SPDEF = biological target: T9, SPDEF (Homo sapiens, UniProt O95238 1-335); settings: protein: recombinant; tags: N-terminal GST; dsDNA, one strand shown
T9 sequence: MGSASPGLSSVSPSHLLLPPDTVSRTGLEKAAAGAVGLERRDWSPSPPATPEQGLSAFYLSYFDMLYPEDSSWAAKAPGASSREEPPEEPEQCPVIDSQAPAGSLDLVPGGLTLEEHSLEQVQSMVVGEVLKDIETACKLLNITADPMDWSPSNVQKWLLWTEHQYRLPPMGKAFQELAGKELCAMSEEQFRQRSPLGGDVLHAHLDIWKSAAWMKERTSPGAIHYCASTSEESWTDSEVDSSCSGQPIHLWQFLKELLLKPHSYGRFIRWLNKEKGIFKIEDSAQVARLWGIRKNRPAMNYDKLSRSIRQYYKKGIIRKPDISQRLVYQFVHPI
In short: as §1

ETV7 = biological target: T10, ETV7 (Homo sapiens, UniProt Q9Y603 1-341); settings: protein: recombinant; tags: N-terminal GST; dsDNA, one strand shown
T10 sequence: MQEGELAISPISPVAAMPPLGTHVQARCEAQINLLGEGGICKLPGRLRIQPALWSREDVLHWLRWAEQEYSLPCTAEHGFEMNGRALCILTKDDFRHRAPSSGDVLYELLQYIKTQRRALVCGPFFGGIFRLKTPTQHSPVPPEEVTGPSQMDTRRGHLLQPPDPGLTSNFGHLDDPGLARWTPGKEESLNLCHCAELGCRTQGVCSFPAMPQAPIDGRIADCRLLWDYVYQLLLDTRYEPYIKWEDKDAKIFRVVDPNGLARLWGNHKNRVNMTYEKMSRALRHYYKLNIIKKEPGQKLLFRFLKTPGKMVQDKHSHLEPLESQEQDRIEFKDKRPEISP
In short: as §1

ELF5 = biological target: T11, ELF5 (Homo sapiens, UniProt Q9UKW6-2 1-255); settings: protein: recombinant; tags: N-terminal GST; dsDNA, one strand shown
T11 sequence: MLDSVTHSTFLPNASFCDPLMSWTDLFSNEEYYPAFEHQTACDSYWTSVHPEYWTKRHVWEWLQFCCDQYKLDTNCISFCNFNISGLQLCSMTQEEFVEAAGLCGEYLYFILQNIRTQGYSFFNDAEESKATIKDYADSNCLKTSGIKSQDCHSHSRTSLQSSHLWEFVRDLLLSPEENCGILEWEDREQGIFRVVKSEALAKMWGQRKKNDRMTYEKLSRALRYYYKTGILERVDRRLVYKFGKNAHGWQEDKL
In short: as §1

ETV3 = biological target: T12, ETV3 (Homo sapiens, UniProt P41162-2 1-143); settings: protein: recombinant; tags: N-terminal GST; dsDNA, one strand shown
T12 sequence: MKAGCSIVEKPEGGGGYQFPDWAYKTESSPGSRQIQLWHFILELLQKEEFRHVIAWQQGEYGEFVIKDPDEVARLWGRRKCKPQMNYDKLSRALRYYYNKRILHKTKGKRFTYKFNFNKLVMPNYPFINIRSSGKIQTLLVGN
In short: as §1

ETV6 = ETV6 (Homo sapiens, UniProt P41212 1-452); settings: protein: recombinant; tags: N-terminal GST; dsDNA, one strand shown
Sequence of ETV6 (P41212 whole entry): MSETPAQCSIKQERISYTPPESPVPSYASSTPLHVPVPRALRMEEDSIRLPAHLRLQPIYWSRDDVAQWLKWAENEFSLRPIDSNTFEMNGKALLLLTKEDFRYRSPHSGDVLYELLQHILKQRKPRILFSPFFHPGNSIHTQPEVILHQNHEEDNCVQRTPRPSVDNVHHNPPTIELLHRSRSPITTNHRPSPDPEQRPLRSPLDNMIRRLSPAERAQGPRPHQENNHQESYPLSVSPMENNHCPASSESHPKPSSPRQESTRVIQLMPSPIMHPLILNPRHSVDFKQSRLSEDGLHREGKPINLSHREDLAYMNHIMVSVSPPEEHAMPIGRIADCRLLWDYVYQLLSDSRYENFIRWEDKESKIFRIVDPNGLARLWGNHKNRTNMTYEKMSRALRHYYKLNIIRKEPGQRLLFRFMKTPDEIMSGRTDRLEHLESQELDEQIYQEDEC
In short: as §1

Row | Sequence | binding signal (FEV) | binding signal (ETV5) | binding signal (HSF1) | binding signal (SPIC) | binding signal (ELF4) | binding signal (ELK4) | binding signal (ETV2) | binding signal (ELF3) | binding signal (ETV1) | binding signal (ERF) | binding signal (ETV3L) | binding signal (ETS2) | binding signal (SPDEF) | binding signal (ETV7) | binding signal (ELF5) | binding signal (ETV3) | binding signal (ETV6)
1 | GGTTTC | 1.55 fold enrichment (6-mer frequency, TF over GST control) | 1.61 fold enrichment (6-mer frequency, TF over GST control) | 1.16 fold enrichment (6-mer frequency, TF over GST control) | 1.5 fold enrichment (6-mer frequency, TF over GST control) | 1.49 fold enrichment (6-mer frequency, TF over GST control) | 1.36 fold enrichment (6-mer frequency, TF over GST control) | 1.43 fold enrichment (6-mer frequency, TF over GST control) | 1.31 fold enrichment (6-mer frequency, TF over GST control) | 1.64 fold enrichment (6-mer frequency, TF over GST control) | 1.49 fold enrichment (6-mer frequency, TF over GST control) | 1.52 fold enrichment (6-mer frequency, TF over GST control) | 1.52 fold enrichment (6-mer frequency, TF over GST control) | 1.55 fold enrichment (6-mer frequency, TF over GST control) | 1.38 fold enrichment (6-mer frequency, TF over GST control) | 1.52 fold enrichment (6-mer frequency, TF over GST control) | 1.46 fold enrichment (6-mer frequency, TF over GST control) | 1.51 fold enrichment (6-mer frequency, TF over GST control)
2 | ACGTAC | 1.17 fold enrichment (6-mer frequency, TF over GST control) | 1.21 fold enrichment (6-mer frequency, TF over GST control) | 1.04 fold enrichment (6-mer frequency, TF over GST control) | 1.18 fold enrichment (6-mer frequency, TF over GST control) | 1.23 fold enrichment (6-mer frequency, TF over GST control) | 1.24 fold enrichment (6-mer frequency, TF over GST control) | 1.32 fold enrichment (6-mer frequency, TF over GST control) | 1.25 fold enrichment (6-mer frequency, TF over GST control) | 1.18 fold enrichment (6-mer frequency, TF over GST control) | 1.16 fold enrichment (6-mer frequency, TF over GST control) | 1.12 fold enrichment (6-mer frequency, TF over GST control) | 1.19 fold enrichment (6-mer frequency, TF over GST control) | 1.13 fold enrichment (6-mer frequency, TF over GST control) | 1.24 fold enrichment (6-mer frequency, TF over GST control) | 1.15 fold enrichment (6-mer frequency, TF over GST control) | 1.12 fold enrichment (6-mer frequency, TF over GST control) | 1.25 fold enrichment (6-mer frequency, TF over GST control)
